Test results from PubChem BioAssay (NCI).
This is part of a sample that, as a whole, favours compounds with a hit. Of some 79,000 tested, about 15% had one in any assay. A number with no mark means an inactive call. Calls of active or inactive are those of the source. No stated cut-off is given here; in the data, active means growth inhibition above about 70%; inactive means the rest.

Experiments:
[1] = NCI Yeast Anticancer Drug Screen. Data for the rad50 strain (AID 155);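 further: 0% = growth of vehicle-only cultures of the same strain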; conditions: S. cerevisiae rad50 strain growth inhibition, stronger effect = higher value
In short: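 Inhibition values express reduced yeast growth in compound-treated cultures relative to vehicle-treated controls.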

[2] = NCI Yeast Anticancer Drug Screen. Data for the mec2-1 strain (AID 157); conditions: S. cerevisiae mec2-1 strain, stronger effect = higher value
In short: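 Using mec2-1 yeast: add compound, measure growth, express inhibition versus vehicle-treated cultures.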

[3] = NCI Yeast Anticancer Drug Screen. Data for the sgs1 mgt1 strain (AID 161);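 further: 0% = growth of cultures given vehicle only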; conditions: S. cerevisiae sgs1 mgt1 strain, stronger effect = higher value
In short: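 This yeast growth screen uses a strain with defined DNA-repair lesions; compound-treated growth is compared with vehicle-treated growth.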

[4] = NCI Yeast Anticancer Drug Screen. Data for the cln2 rad14 strain (AID 165);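 further: 0% = growth equal to vehicle treated cultures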; conditions: S. cerevisiae cln2 rad14 strain, stronger effect = higher value
In short: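 Yeast strain cln2 rad14, bearing defects in cell cycle control and DNA repair, serves as the test system; values reflect growth inhibition compared with vehicle.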

[5] = NCI Yeast Anticancer Drug Screen. Data for the bub3 strain (AID 167); conditions: S. cerevisiae bub3 mutant strain, stronger effect = higher value
In short: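 Steps: expose the mutant yeast strain to compound; grow alongside vehicle-treated cultures; measure growth; express inhibition against the vehicle cultures.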

[6] = NCI Yeast Anticancer Drug Screen. Data for the mlh1 rad18 strain (AID 175); conditions: S. cerevisiae mlh1 rad18 strain growth inhibition, stronger effect = higher value
In short: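 Steps: expose repair-defective yeast to compound; measure growth; express inhibition against vehicle-treated controls.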

[7] = at 5.0 µM (retest, dose inferred, filed as 0.5)
[8] = at 50.0 µM (retest, dose inferred, filed as 5.0)

| SMILES | growth inhibition [1, 7] | growth inhibition [1, 8] | growth inhibition ([1]; at 50.0 µM) | growth inhibition [2, 7] | growth inhibition [2, 8] | growth inhibition ([2]; at 50.0 µM) | growth inhibition [3, 7] | growth inhibition [3, 8] | growth inhibition ([3]; at 50.0 µM) | growth inhibition [4, 7] | growth inhibition [4, 8] | growth inhibition ([4]; at 50.0 µM) | growth inhibition [5, 7] | growth inhibition [5, 8] | growth inhibition ([5]; at 50.0 µM) | growth inhibition [6, 7] | growth inhibition [6, 8] | growth inhibition ([6]; at 50.0 µM) |
| --- | --- | --- | --- | --- | --- | --- | --- | --- | --- | --- | --- | --- | --- | --- | --- | --- | --- | --- |
| C(=C1/CNC/C(=C/c2ccccc2)C1)/c1ccccc1 | 11% | 99% (active) | 99.5% (active) | 17% | 99% (active) | 99.6% (active) | 16% | 96% (active) | 99.5% (active) | 27% | 99% (active) | 99.2% (active) | 6% | 99% (active) | 99.3% (active) | -1% | 97% (active) | 99.3% (active) |
| CCCCCCCCCCCC[N+]1(C)CCCC1c1cccnc1 (configuration not stated) | 19% | 97% (active) | 50.5% | 13% | 98% (active) | 97.5% (active) | 4% | 98% (active) | 51.9% | 5% | 98% (active) | 94.3% (active) | 27% | 92% (active) | 97.5% (active) | 19% | 97% (active) | 96.9% (active) |
| COc1cc(C)cc(C(=O)OCc2ccccc2)c1C1=C(Cl)C(=O)C(Cl)=CC1=O | 16% | 16% | 85.5% (active) | 12% | 12% | 83.9% (active) | 5% | 5% | 87.5% (active) | 10% | 10% | 82% (active) | -16% | -16% | 80.5% (active) | 4% | 4% | 74.5% (active) |
| CN(C)CCOc1cc2c(c3ccccc13)-c1ccccc1C2O (configuration not stated) | 30% | 96% (active) | 98.3% (active) | 0% | 45% | 26.8% | 9% | 69% | 67.8% | 1% | 31% | 38.1% | 2% | 34% | 34.5% | 7% | 83% (active) | 72.8% (active) |
| CCOC(=O)C(C)(C)Oc1ccc2c(=O)cc(-c3ccccc3)oc2c1 | -8% | 95% (active) | 85.5% (active) | -28% | 96% (active) | 93% (active) | -43% | 95% (active) | 93.4% (active) | 6% | 96% (active) | 92.5% (active) | -17% | 97% (active) | 92.5% (active) | -56% | 94% (active) | 89.9% (active) |
| O=C(Nc1cccc(Cl)c1)Oc1c(Br)cc(Br)cc1Br | 18% | 98% (active) | 99% (active) | 22% | 99% (active) | 98.7% (active) | 34% | 98% (active) | 99% (active) | -4% | 98% (active) | 94.5% (active) | -7% | 99% (active) | 97.1% (active) | 24% | 99% (active) | 99.4% (active) |
| CCCCN(CCO)CC(O)Cn1cnc2c(N)ncnc21 (configuration not stated) (tested in a mixture with another compound) | -12% | -5% | 21.9% | -12% | -8% | -5.45% | -18% | 0% | -3.9% | -18% | -7% | 18.7% | 1% | -8% | 3.2% | 3% | -4% | 25.9% |
| O=C(CSc1nnc(Cc2ccccc2)o1)Nc1cccc(Cl)c1 | -20% | 91% (active) | 77% (active) | 14% | 85% (active) | 70% (active) | -2% | 86% (active) | 82.2% (active) | 24% | 91% (active) | 78% (active) | 1% | 95% (active) | 77.5% (active) | 9% | 93% (active) | 78.8% (active) |
| O=C(Nc1cc(Cl)c(Cl)cc1Cl)C(=O)C(C(=O)c1ccc2ccccc2c1)C1OC(=O)c2ccccc21 (configuration not stated) | 17% | 17% | 67.7% | 2% | 2% | 37.2% | 15% | 15% | 63.9% | 6% | 6% | 64.5% | -8% | -8% | 59.2% | -14% | -14% | 40% |
